Measurements: PubChem BioAssay AID651820 (National Center for Advancing Translational Sciences (NCATS), 2012)
Several values for one entry are separate records, joined by “and”; a condition that tells them apart may be missing. Equal values may be shown once. About 12,000 (3.5%) of roughly 340,000 compounds were called active. Where a call stands in place of a potency, no number is given. About 18% were inconclusive and are not listed. Calls follow the shape of the dose curve; as a rule, active = well fitted inhibition curve with a large enough effect; inconclusive = small, poorly fitted or top-dose-only effect, or another doubt; inactive = no such curve, though single readings can be large or run the other way. For the sample, actives were picked, then their nearest neighbours and some compounds at random. The source holds several records for some structures; these can differ, active in one and inactive in another.

Experiment: qHTS Assay for Inhibitors of Hepatitis C Virus (HCV)
Settings: Huh7.5.1 HCVcc-Cre infection, luciferase reporter, 44 h; series mostly up to 41.8 µM
Outline: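 Whole-lifecycle infectious HCVcc-Cre system; cells 1,000/well, compound then virus (~0.5 moi) added 4 h after plating, 44 h culture. Luciferase read 15 sec following 15 min substrate incubation, room temp.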
Potency is read from the fitted curve at half-maximal effect.

| Compound | Potency |
| --- | --- |
| CCCCN1CC(CO)Oc2cccc(F)c2S1(=O)=O (configuration not stated) | inactive |
| Cc1ccc(F)cc1NC(=O)CSCc1c(C)noc1C | inactive |
| Cc1ccc(C)c(NC(=O)CN(C)C(=O)COc2ccc3ccccc3c2)c1 | inactive |
| Cc1cc(C(=O)COc2ccccc2Cl)c(C)n1C1CC1 | inactive |
| c1ccc2sc(NN=C3CCCC3)nc2c1 | inactive |
| CC1CN(C(=O)c2ccc([N+](=O)[O-])s2)CC(C)O1 (configuration not stated) | inactive |
| S=C(Nc1cccc(Cl)c1)Nc1ccc2cn[nH]c2c1 | inactive |
| NN=C(NN=Cc1ccccc1)c1ccccc1 | inactive |
| Cc1nc(N=C(N)N)nc2c(C)cccc12 | 14.1 µM (active) |
| CCn1c(Cc2ccccc2)nnc1SCc1nc2ccccc2c(=O)[nH]1 | inactive |
| CCN1C(=O)[C@@H]2[C@@H](c3ccc(-c4ccc(OC)cc4)c(OC)c3)N3CCC[C@@]3(C(=O)OC)[C@@H]2C1=O | inactive |
| Cc1cccc(NC(=S)N2CCC(C(=O)c3ccc(F)cc3)CC2)c1 | inactive |
| O=C(O)c1ccc(S(=O)(=O)N2CCC(Cc3ccccc3)CC2)cc1 | inactive |
| COc1ccc(-c2nn(C)c(=O)c3ccccc23)cc1NC(=O)COc1ccccc1 | 10 µM (active) |
| CC(=O)Nc1ccc(-c2nc3ccccc3o2)cc1 | inactive |
| Cc1ccc(NC(=O)C/C(N)=N/O)cc1Cl | inactive |
| O=C(NC(=S)Nc1ccc(Br)cc1F)C1CCCCC1 | inactive |
| COc1cc(C2C(C(=O)c3cccs3)=C(O)C(=O)N2CCN2CCOCC2)ccc1OCCC(C)C (configuration not stated) | inactive |
| O=C(CNS(=O)(=O)c1ccc2c(c1)OCCCO2)N1CCN(c2ccc(F)cc2)CC1 | inactive |
| COc1ccc(CNC(=O)CN2C(=O)c3ccccc3S2(=O)=O)cc1 | inactive |
| CC(Sc1nncs1)C(=O)NCc1ccc2c(c1)OCO2 (configuration not stated) | inactive |
| Oc1ccc(N=Cc2c(O)ccc3ccccc23)cc1 | inactive |
| COc1cc(/C=N\Nc2nc(-c3cccs3)c(NC(C)=O)s2)ccc1O | inactive |
| CC1(C)Cc2ccccc2/C(=C/C(=O)c2ccccc2)N1 | 14.1 µM (active) |
| COc1ccccc1NC(=O)CSc1nnc(Cn2nnc(-c3ccccc3)n2)n1-c1ccccc1 | 31.6 µM (active) |
| CCCCC(=O)Nc1nc(C)c(-c2csc(Nc3ccc(Cl)cc3)n2)s1 | 8.91 µM (active) |

| Compound | Potency |
| --- | --- |
| CCOC(=O)/C(=N\Nc1ccccc1[N+](=O)[O-])c1csc(Nc2ccccc2)n1 | 5.01 µM (active) |
| COc1c(C)c2c(c(O)c1C/C=C(\C)CCC(=O)O)C(=O)OC2 | 2 µM (active) |
| CC1(C)N=C(N)NC(Nc2ccc(Cl)cc2)=N1 | inactive |
| CCN(CC)CCNC(=O)c1cc(S(C)(=O)=O)ccc1OC | inactive and 35.5 µM (active) |
| Cc1csc(NC(=O)C2=COCCO2)n1 | inactive |
| CN(C)C(=O)c1coc2nc3ccccc3nc12 | inactive |
| COc1ccccc1CNC(=O)CSc1nc(=O)n(Cc2ccncc2)c2c1CCC2 | inactive |
| CCNC(=O)CSc1nc(-c2ccccc2)cs1 | inactive |
| CC(C)(C)OC(=O)C[C@@H]1C/C=C\C[C@H](CC(=O)N[C@@H](CO)Cc2ccccc2)C(=O)N[C@H](Cc2ccccc2)COC1=O | inactive |
| CC(O)C(NS(=O)(=O)c1ccc(Cl)cc1)C(=O)OCc1cc([N+](=O)[O-])cc2c1OCOC2 (configuration not stated) | 10 µM (active) |
| O=C(NNC(=O)C1CCN(c2ncccn2)CC1)c1ccccc1 | inactive |
| N#Cc1cc([N+](=O)[O-])ccc1NC(=O)COC(=O)c1cnccn1 | inactive |
| COc1cccc(C(=O)N2CCC(n3nccc3NC(=O)C3CCOC3)CC2)c1 (configuration not stated) | inactive |
| CN(CC(=O)NCc1ccc2c(c1)OCO2)CC(=O)Nc1ccc(F)c(F)c1F | inactive |
| N=C1c2ccccc2-c2ccccc21 | inactive |
| CNC(=O)c1cccc2nc3ccccc3nc12 | 11.2 µM (active) |
| COc1ccc(/C=C/C(=O)OCC(=O)NC2CCCCCC2)cc1OC | inactive |
| Cc1ccc(S(=O)(=O)NCCC(=O)NC2CCN(Cc3ccccc3)CC2)cc1 | inactive |
| CNCC[C@H](Oc1ccc(C(F)(F)F)cc1)c1ccccc1 | 3.98 µM (active) |
| COc1ccc(NC(=O)CC2SC(N3CCCCC3)=NC2=O)cc1OC (configuration not stated) | inactive |
| COc1ccccc1N1CCN(CC(=O)Nc2ccnn2C2CCCC2)CC1 | inactive |
| COC(=O)c1ccc(CSc2ccc(S(=O)(=O)N3CCCCC3)cn2)cc1 | inactive |
| Cc1cc(C)cc(OCC(=O)OCC(=O)NC2CCCC2)c1 | inactive |
| Cc1ccccc1-n1c(SCC(=O)NCc2cccs2)nnc1-c1ccncc1 | inactive |
| COc1ccc2[nH]c3c(c2c1)CCN[C@H]3C | inactive |
| COc1ccc(NC(=O)C2=NNC(=O)CC2)cc1S(=O)(=O)N1CCCCC1 | inactive |
